Laboratory results as given in a collection of fitness landscapes (doi:10.1038/s41467-024-54723-y).
In all, about 18,000 sequences were measured (“TetR repression strength (sort-seq, GFP reporter)”: median about 0.23, highest 2% from about 0.68 on). What follows is part of a selection rich in the highest values, with near analogues and random picks from the rest.

Biological target: TetR (class B, Tn10) (UniProt P04483)
Experiment: TetR repression strength (sort-seq, GFP reporter) (relative to tetO2 = 1); higher = stronger repression
Settings: E. coli
In short: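 Escherichia coli SIG10-MAX cells carried a low-copy plasmid library in which eight operator positions were randomized between a constitutive promoter and sfGFP, and TetR was expressed constitutively. After 5 h of growth at 37 °C in LB with 50 µg/mL chloramphenicol, 10^6 cells were FACS-sorted into 13 fluorescence bins, and each bin was Illumina-sequenced. Repression strength was the top bin index plus one minus the read-weighted mean bin, divided by the value for the unaltered operator. Across three independent transformations, only library members with ≥30 reads in every replicate and a CV ≤0.5 were averaged.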

TetR (class B, Tn10), sequence (P04483 whole entry): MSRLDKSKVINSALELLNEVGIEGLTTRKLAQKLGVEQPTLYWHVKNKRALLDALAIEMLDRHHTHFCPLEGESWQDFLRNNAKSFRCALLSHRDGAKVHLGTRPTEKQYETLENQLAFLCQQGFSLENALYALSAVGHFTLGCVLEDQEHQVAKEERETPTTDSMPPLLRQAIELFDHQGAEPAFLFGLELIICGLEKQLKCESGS

Row | Sequence | TetR repression strength
1 | TCCCATCTAGTCAGGGAGA | 0.305
2 | TCCCACTTAGTTGGGGAGA | 0.201
3 | TCCCAGATAGTCGCGGAGA | 0.108
4 | TCCCGAGCAGTGATAGAGA | 0.75
5 | TCCCGAACAGTAACGGAGA | 0.571
6 | TCCCGAGCAGTTAGAGAGA | 0.202
7 | TCCCTGTTAGTTAGAGAGA | 0.452
8 | TCCCCACAAGTATCCGAGA | 0.296
9 | TCCCTTTTAGTGCCTGAGA | 0.325
10 | TCCCTAAGAGTGCTGGAGA | 0.768
11 | TCCCTTAAAGTGATCGAGA | 0.207
12 | TCCCACGGAGTGGTGGAGA | 0.11
13 | TCCCAGAGAGTGGAAGAGA | 0.148
14 | TCCCAGGAAGTCAGGGAGA | 0.235
15 | TCCCTGGGAGTCGAAGAGA | 0.196
16 | TCCCGTCTAGTTAGAGAGA | 0.224
17 | TCCCTTCAAGTGTCAGAGA | 0.303
18 | TCCCTAGTAGTGGCTGAGA | 0.905
19 | TCCCATTCAGTGCACGAGA | 0.691
20 | TCCCTTCAAGTTTCAGAGA | 0.837
21 | TCCCTGTCAGTGATAGAGA | 0.863
22 | TCCCCTGGAGTTGGGGAGA | 1.09
23 | TCCCGCGTAGTGTACGAGA | 0.108
24 | TCCCGCGAAGTGAGCGAGA | 0.248
25 | TCCCTATTAGTGTGTGAGA | 0.219
26 | TCCCTTCAAGTGTAAGAGA | 0.158

Row | Sequence | TetR repression strength
27 | TCCCTGGCAGTTTTTGAGA | 0.196
28 | TCCCTATCAGTAAGTGAGA | 0.545
29 | TCCCGGTCAGTCTTTGAGA | 0.165
30 | TCCCGTGTAGTTCTGGAGA | 0.189
31 | TCCCATTAAGTGATCGAGA | 0.344
32 | TCCCTAAGAGTGGGCGAGA | 0.157
33 | TCCCTATGAGTTCCCGAGA | 0.289
34 | TCCCTTTTAGTGCATGAGA | 0.711
35 | TCCCGGGCAGTCTGGGAGA | 1.2
36 | TCCCGTCTAGTAGCAGAGA | 0.634
37 | TCCCTAAGAGTACTGGAGA | 0.401
38 | TCCCCGTAAGTTCCTGAGA | 0.231
39 | TCCCACATAGTATGTGAGA | 1.23
40 | TCCCTATAAGTAGGAGAGA | 0.228
41 | TCCCGGTCAGTAGGCGAGA | 1.01
42 | TCCCAATGAGTGGGCGAGA | 0.238
43 | TCCCGAGGAGTCGGCGAGA | 0.0782
44 | TCCCCCCGAGTAAGTGAGA | 0.278
45 | TCCCATACAGTTGAGGAGA | 0.0487
46 | TCCCGTTTAGTGTTTGAGA | 0.0592
47 | TCCCTACAAGTGCCGGAGA | 0.202
48 | TCCCTCAGAGTTGGTGAGA | 1.2
49 | TCCCTCCCAGTGATAGAGA | 0.561
50 | TCCCCAGAAGTGGTAGAGA | 0.255
51 | TCCCAGCGAGTTAGAGAGA | 0.815
52 | TCCCAATCAGTTTGAGAGA | 0.144

Row | Sequence | TetR repression strength
53 | TCCCGGGAAGTGGGGGAGA | 0.274
54 | TCCCTATCAGTAATTGAGA | 0.787
55 | TCCCCGATAGTCGTGGAGA | 0.177
56 | TCCCAGTAAGTATCGGAGA | 0.221
57 | TCCCCTATAGTGGTGGAGA | 0.201
58 | TCCCCAGCAGTGATAGAGA | 0.186
59 | TCCCACAGAGTATGTGAGA | 1.24
60 | TCCCACTTAGTGCGAGAGA | 0.0746
61 | TCCCTCCGAGTCATCGAGA | 0.264
62 | TCCCATCTAGTGTGGGAGA | 1.06
63 | TCCCCAGGAGTGGTAGAGA | 0.189
64 | TCCCTTTTAGTATACGAGA | 0.242
65 | TCCCGTGGAGTGGCCGAGA | 0.159
66 | TCCCCCGGAGTAGAGGAGA | 0.187
67 | TCCCTAGAAGTTACTGAGA | 0.18
68 | TCCCATCCAGTGATAGAGA | 0.626
69 | TCCCTCGAAGTTACCGAGA | 0.221
70 | TCCCTAATAGTGATAGAGA | 0.614
71 | TCCCTTTAAGTAAGTGAGA | 0.247
72 | TCCCAGACAGTCATTGAGA | 0.375
73 | TCCCAGTGAGTGTCGGAGA | 0.183
74 | TCCCTAACAGTCCACGAGA | 0.205
75 | TCCCCCACAGTTATAGAGA | 0.524
76 | TCCCTCGGAGTCTGTGAGA | 0.215
77 | TCCCGGGCAGTCGTCGAGA | 0.311
78 | TCCCGCTCAGTTATAGAGA | 0.764

Row | Sequence | TetR repression strength
79 | TCCCATAAAGTGACGGAGA | 0.305
80 | TCCCTGCCAGTATAGGAGA | 0.308
81 | TCCCAGTGAGTGCTCGAGA | 0.0229
82 | TCCCAATGAGTCAATGAGA | 0.207
83 | TCCCCAAAAGTAGATGAGA | 0.081
84 | TCCCGTCTAGTTTGTGAGA | 0.784
85 | TCCCTTAAAGTGCTCGAGA | 0.747
86 | TCCCCGTCAGTTTGCGAGA | 0.741
87 | TCCCTGGTAGTTAGTGAGA | 0.141
88 | TCCCCAGCAGTGCTTGAGA | 0.311
89 | TCCCTCGCAGTGAGCGAGA | 0.22
90 | TCCCACACAGTCGGAGAGA | 0.333
91 | TCCCTCGTAGTGAGTGAGA | 0.507
92 | TCCCGTCTAGTTTGCGAGA | 0.277
93 | TCCCCCGGAGTACGTGAGA | 0.187
94 | TCCCGGTGAGTGACCGAGA | 0.207
95 | TCCCCGAGAGTTGGGGAGA | 0.104
96 | TCCCTAACAGTTACTGAGA | 0.297
97 | TCCCTAAGAGTGATGGAGA | 0.243
98 | TCCCAAAGAGTGGTAGAGA | 0.164
99 | TCCCGGCCAGTCTGCGAGA | 0.967
100 | TCCCCTTTAGTGCCTGAGA | 0.523
101 | TCCCCATTAGTCGCGGAGA | 0.241
102 | TCCCTGTCAGTTACTGAGA | 0.327
103 | TCCCCCTCAGTTTGCGAGA | 0.518
104 | TCCCTTTCAGTGATAGAGA | 0.785
